Structures are written as SMILES. The panel holds about 83,000 compounds, 20% with a hit somewhere; the sample as a whole holds those more often.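 Step 1: grow cells in 96-well plates. Step 2: add test compound at a single concentration. Step 3: incubate 48 h. Step 4: record percent growth.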 Unmarked numbers belong to inactive results. Calls of active or inactive are those of the source. Rule for the calls: active = growth percent below 10; inactive = the rest.

Among the test systems are NCI-H23 lung; NCI-H226 lung; NCI-H322M lung; HOP-62 NSCLC; NCI-H460 lung; NCI-H522 lung; A549/ATCC NSCLC; 786-0 renal; COLO 205 colon; DU-145 prostate; K-562 leukemia; MALME-3M melanoma; MDA-MB-231 breast; RXF 393 renal; SF-268 CNS; SF-295 CNS; SF-539 CNS; UACC-257 melanoma; M14 melanoma; HCT-15 colon.
What all share (assay): NCI-60 one-dose screen, 48 h (100 = growth as untreated, 0 = no growth, -100 = all killed)
Holding throughout (conditions): 10 µM unless noted

With `C=C(C)[C@@H]1C[C@H](O)Cc2cc(Cl)cc(Cl)c2N1`, the growth was 103% in the assay on NCI-H23 lung; 100% with NCI-H226 lung; 100% with NCI-H322M lung; 96.6% in the assay on HOP-62 NSCLC; 110% with NCI-H460 lung; 92.8% with NCI-H522 lung. The growth was 94.2% in the assay with A549/ATCC NSCLC; 100% in the assay on 786-0 renal; 107% in the assay on COLO 205 colon; 108% in the assay with DU-145 prostate; 103% in the assay with K-562 leukemia; 108% with MALME-3M melanoma. Also, the growth in the assay with MDA-MB-231 breast was 93.6%; in the assay with RXF 393 renal, 101%; in the assay with SF-268 CNS it was 102%; with SF-295 CNS, 104%; in the assay with SF-539 CNS, 94.5%; in the assay on UACC-257 melanoma, 104%. Further, the growth with M14 melanoma was 110%.
Regarding `Cc1cc(=O)n2n1-c1ccc(Cl)cc1NC(=O)C2`, the growth is 109% in the assay with NCI-H23 lung; 93.9% in the assay with NCI-H226 lung; 85.6% in the assay on NCI-H322M lung; 104% in the assay with HOP-62 NSCLC; 112% with NCI-H460 lung; 96.2% in the assay with NCI-H522 lung. In addition, the growth in the assay on A549/ATCC NSCLC is 100%; with 786-0 renal, 108%; with COLO 205 colon, 115%; in the assay with DU-145 prostate, 111%; in the assay with K-562 leukemia, 104%; in the assay on MALME-3M melanoma, 103%. Further, the growth in the assay on MDA-MB-231 breast is 122%; in the assay on RXF 393 renal, 104%; with SF-268 CNS, 109%; with SF-295 CNS it was 98.2%; in the assay on SF-539 CNS, 99%; in the assay on UACC-257 melanoma, 89%. Besides, the growth in the assay on M14 melanoma is 115%.
Turning to `CN(CCOc1ccc(CC2SC(=O)NC2=O)cc1)c1ccccn1` (centres undefined), the growth in the assay on NCI-H23 lung was 99.7%; in the assay on NCI-H226 lung, 98.9%; with NCI-H322M lung, 95.3%; with HOP-62 NSCLC, 94.3%; in the assay on NCI-H460 lung, 102%; in the assay with NCI-H522 lung it was 95.9%. Also, the growth is 99.2% in the assay with A549/ATCC NSCLC; 108% with 786-0 renal; 82.7% in the assay with COLO 205 colon; 107% in the assay with DU-145 prostate; 118% in the assay with K-562 leukemia; 88.3% with MALME-3M melanoma. In addition, the growth with MDA-MB-231 breast was 86.5%; in the assay with RXF 393 renal, 110%; in the assay with SF-268 CNS it was 105%; in the assay on SF-295 CNS it was 98.9%; with SF-539 CNS it was 104%; in the assay with UACC-257 melanoma it was 98.4%. Moreover, the growth in the assay on M14 melanoma is 99.7%.
Consider `N#Cc1c(N)[nH]c(S)c1C#N`, for which the growth is 105% with NCI-H23 lung; 97.5% in the assay with NCI-H226 lung; 108% in the assay with NCI-H322M lung; 100% in the assay with HOP-62 NSCLC; 107% with NCI-H460 lung; 97.4% with NCI-H522 lung. For the same molecule, the growth is 90.9% in the assay on A549/ATCC NSCLC; 107% with 786-0 renal; 120% in the assay with COLO 205 colon; 112% with DU-145 prostate; 100% with K-562 leukemia; 107% with MALME-3M melanoma. Moreover, the growth was 99.3% in the assay on MDA-MB-231 breast; 113% in the assay on RXF 393 renal; 108% in the assay on SF-268 CNS; 87.7% with SF-295 CNS; 97.9% in the assay on SF-539 CNS; 99.9% in the assay with UACC-257 melanoma. The growth with M14 melanoma and in the assay on HCT-15 colon was 100% each time.
Regarding `Cc1ccc2c(c1)C(=O)/C(=C/c1ncc([N+](=O)[O-])n1C)O2`, the growth is -2.65% (active) in the assay on NCI-H23 lung; 65.7% in the assay with NCI-H226 lung; 75.6% in the assay on NCI-H322M lung; 61.2% with HOP-62 NSCLC; -38% (active) in the assay on NCI-H460 lung; -64.1% (active) with NCI-H522 lung. The growth in the assay with A549/ATCC NSCLC was 6.86% (active); in the assay with 786-0 renal it was 2.46% (active); in the assay with COLO 205 colon it was -74.8% (active); in the assay with DU-145 prostate it was -25.9% (active); in the assay with K-562 leukemia it was 0.705% (active); with MALME-3M melanoma, -46.7% (active). The growth in the assay on MDA-MB-231 breast is -40.1% (active); in the assay on RXF 393 renal, -57.7% (active); in the assay with SF-268 CNS it was -31.9% (active); in the assay on SF-295 CNS it was 18%; in the assay with SF-539 CNS it was 39.1%; with UACC-257 melanoma it was -34.6% (active). Besides, the growth in the assay with M14 melanoma is -55.8% (active).
In the case of `O=C1CC(C(F)(F)F)=NN1C(=O)c1nn(-c2ccc(Cl)cc2)cc1O`, the growth with NCI-H23 lung is 101%; with NCI-H226 lung it was 79.8%; in the assay on NCI-H322M lung, 15.6%; in the assay with HOP-62 NSCLC, 70.2%; in the assay with NCI-H460 lung, 71.2%; with NCI-H522 lung it was 89.9%. Further, the growth in the assay with A549/ATCC NSCLC was 91.2%; with 786-0 renal it was 97.7%; in the assay with COLO 205 colon, 125%; in the assay on DU-145 prostate, 83.6%; with K-562 leukemia it was 96.7%; with MALME-3M melanoma it was 146%. The growth with MDA-MB-231 breast was 81.9%; with RXF 393 renal, 78.1%; with SF-268 CNS it was 56.7%; in the assay on SF-295 CNS, 81.3%; in the assay on SF-539 CNS it was 82.7%; in the assay with UACC-257 melanoma it was 111%. The growth with M14 melanoma was 88.4%.
`CN1COc2ccc3ccccc3c2C1`: the growth with NCI-H23 lung is 88.8%; with NCI-H226 lung, 93.7%; with NCI-H322M lung, 91.4%; with HOP-62 NSCLC, 80.1%; in the assay with NCI-H460 lung it was 107%; in the assay with NCI-H522 lung, 90.3%. Also, the growth in the assay on A549/ATCC NSCLC is 97.4%; in the assay with 786-0 renal, 91%; in the assay with COLO 205 colon, 133%; in the assay on DU-145 prostate, 107%; in the assay on K-562 leukemia, 99.7%; in the assay on MALME-3M melanoma it was 111%. For the same molecule, the growth in the assay on MDA-MB-231 breast was 102%; in the assay on RXF 393 renal it was 107%; in the assay on SF-268 CNS, 100%; in the assay with SF-295 CNS, 96.1%; in the assay on SF-539 CNS, 84.9%; in the assay on UACC-257 melanoma, 107%. In addition, in the assay with M14 melanoma, the growth is 86.4%.
`c1coc([C@@H]2C[C@@H]3Cc4ccc5ccccc5c4N2O3)c1`: the growth with NCI-H23 lung is 94.3%; in the assay on NCI-H226 lung, 107%; in the assay on NCI-H322M lung, 106%; with HOP-62 NSCLC, 88.6%; in the assay with NCI-H460 lung, 117%; with NCI-H522 lung, 86.8%. For the same molecule, the growth in the assay on A549/ATCC NSCLC is 94.9%; in the assay on 786-0 renal, 103%; with COLO 205 colon it was 130%; in the assay with DU-145 prostate, 120%; with K-562 leukemia it was 102%; with MALME-3M melanoma, 97.7%. Moreover, the growth was 108% in the assay on MDA-MB-231 breast; 94.2% in the assay with RXF 393 renal; 111% with SF-268 CNS; 101% in the assay on SF-295 CNS; 99.6% in the assay on SF-539 CNS; 99.2% in the assay on UACC-257 melanoma. Further, the figures for the growth in the assay with M14 melanoma and with HCT-15 colon were 108% and 99.5%, respectively.

For the origin of these results see PubChem BioAssay (NCI).
